# Only some compounds are listed: those with a hit (about 3.1% of all), similar ones and a draw of the others.
# LEDGF integ inh: blocks HIV-1 LEDGF/p75-dependent DNA integration; inhibition, % at 3.7 µM; AID 743269; TR-FRET IN-LEDGF/p75 DNA integration, Eu/Cy5; actives 0.64% (n = 370,000);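 active means inhibition above the screen-wide mean plus 3 SD, cut at about 13% in these data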;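 further: signal is the Cy5 over europium emission ratio at 671 and 618 nm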
# MBD2 inh: MBD2-methylated oligo binding inhibition; AID 686964; inhibition, % at 4.4 µM; actives 0.31% (n = 370,000); Q9UBB5; TR-FRET, MBD2 binding to methylated oligonucleotide; in the data active means inhibition above about 13%
# Rin1 Abl inh: inhibitors of human Rin1-Abl protein interaction; TR-FRET Rin1/Abl binding, biochemical; actives 0.4% (n = 360,000); P00519+Q13671; inhibition, % at 7.35 µM; in the data active means inhibition above about 5%, passing the limit was not always enough
# Neddylation inh: blocks human cullin neddylation; actives 0.58% (n = 360,000); TR-FRET cullin neddylation, biochemical; P61081+Q13564; calls only at 25 µM; in the data active means inhibition above about 36%
# Target sequence (P61081 whole entry, looked up): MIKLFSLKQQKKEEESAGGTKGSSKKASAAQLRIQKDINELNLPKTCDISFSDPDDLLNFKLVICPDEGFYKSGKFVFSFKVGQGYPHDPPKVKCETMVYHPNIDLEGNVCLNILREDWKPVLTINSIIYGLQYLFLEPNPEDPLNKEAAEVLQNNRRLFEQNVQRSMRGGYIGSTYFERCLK
# Target sequence (Q13564 whole entry, looked up): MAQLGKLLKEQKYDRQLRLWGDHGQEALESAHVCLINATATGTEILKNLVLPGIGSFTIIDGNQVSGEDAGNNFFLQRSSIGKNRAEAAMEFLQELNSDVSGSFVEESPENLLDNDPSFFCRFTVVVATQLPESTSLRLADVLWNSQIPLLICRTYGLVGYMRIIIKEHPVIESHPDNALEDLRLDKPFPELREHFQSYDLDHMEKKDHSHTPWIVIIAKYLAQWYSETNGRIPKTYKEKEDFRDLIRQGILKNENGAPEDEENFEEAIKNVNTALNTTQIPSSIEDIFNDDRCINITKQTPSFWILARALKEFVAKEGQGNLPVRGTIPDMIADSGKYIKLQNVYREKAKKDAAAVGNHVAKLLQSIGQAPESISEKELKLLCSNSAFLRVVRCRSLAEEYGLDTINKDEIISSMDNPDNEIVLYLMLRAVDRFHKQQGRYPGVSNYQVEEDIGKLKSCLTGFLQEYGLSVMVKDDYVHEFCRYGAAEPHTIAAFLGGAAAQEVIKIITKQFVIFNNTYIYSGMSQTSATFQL
# proKLK7 act: activates the human kallikrein-7 zymogen; purified proKLK7, EDANS-DABCYL substrate fluorescence; 100% is mature enzyme control, 0% vehicle; activation, % at 7 µM; actives 0.9% (n = 370,000);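 active means activation above the mean of all tested compounds plus 3 SD, computed per campaign excluding outliers beyond control limits, cut at about 13% in these data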
# UHRF1 binding: UHRF1 methyl-DNA binding inhibition; inhibition, % at 4.4 µM; AID 687016; actives 0.75% (n = 370,000); Q96T88; UHRF1 binding to methylated oligo, TR-FRET; in the data active means inhibition above about 21%;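 further: UHRF1 SRA domain binding a hemimethylated CpG hairpin DNA probe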
# KLK7 act conf: proKLK7 activation, confirmation; shares compounds with proKLK7 act; purified proKLK7, EDANS-DABCYL substrate fluorescence; scaled: vehicle 0, mature enzyme 100; activation, % at 7 µM; actives 68% (n = 3,200);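 active means activation, as change over the incubation, above the mean of all tested compounds plus 3 SD, cut at about 13% in these data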
# EDANS interfere: optically interferes with EDANS-DABCYL signal, flagging KLK7 hits; EDANS-DABCYL substrate fluorescence interference, no enzyme, 4 h; solvent 0%, active enzyme control 100%; shares compounds with proKLK7 act; actives 80% (n = 3,200); activation, % at 7 µM;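 active means activation above the all-compound mean plus 3 SD, ignoring values outside control-based bounds, cut at about 4.8% in these data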;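 further: value is the 4 h activation minus the activation read at time zero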
# K7 EDANS ctr: EDANS fluorescence interference in dose response, no enzyme; shares compounds with proKLK7 act; EDANS-DABCYL peptide fluorescence interference; actives 20% (n = 250); EC50, µM;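 active means compounds that raise the fluorescence signal in this interference counterscreen, with EC50 at or below 10 µM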;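 further: intact quenched peptide substrate alone read at 355 nm excitation and 520 nm emission; signal is fluorescence gain from T0 to T4 after four hours at room temperature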
# A number is an active result; – = inactive; · = no result shown; + = active, no number.
SMILES,LEDGF integ inh,MBD2 inh,Rin1 Abl inh,Neddylation inh,proKLK7 act,UHRF1 binding,KLK7 act conf,EDANS interfere,others
Nc1ccc2nc(-c3ccccc3)[nH]c2c1,–,–,–,–,77,–,61,76,
CNc1cccc(-c2ccc(C(C)=O)s2)n1,–,–,–,·,–,–,·,·,
COc1ccc(C)cc1NC(=O)CNC(C)C(=O)Nc1cc(Cl)ccc1Cl (configuration not stated),–,–,–,–,–,–,·,·,
CCCC(=O)Nc1cccc(-c2cn3cccnc3n2)c1,–,–,–,·,30.2,–,42.2,45.1,
O=C(NCCO)c1ccc2c3n(nc2c1)-c1ccc(Cl)cc1CO3,–,–,–,–,–,–,·,·,
C=CCn1c(COc2ccc(Cl)cc2)nnc1SCC(=O)c1ccccc1,–,–,·,·,–,–,·,·,
Cc1cc(NCc2ccccn2)n2c(nc3ccccc32)c1C#N,–,–,–,·,–,–,·,·,
CCCNC(=O)OC1CC2CC1[C@H]1CCCCN1C2=O (some centres not stated),–,–,·,–,45,23,–,–,
CC(C)(C)CCNc1nc(-c2ccccn2)nnc1-c1ccccc1,–,–,·,·,·,–,·,·,
CCc1ccccc1NC(=S)N1CCN(c2ccccc2F)CC1,–,–,–,–,–,–,·,·,
OC1CNc2c(ccc3ccccc23)C1 (configuration not stated),–,–,–,·,14,–,–,–,
CC1(C)CC(=O)c2cc(OCC(=O)N3CCOCC3)ccc2O1,–,–,–,·,44,–,71,81,
COCCn1c(=O)[nH]c(=O)c2c(C(F)(F)F)cc(-c3cccs3)nc21,–,–,–,·,31,–,–,–,
CC1=C(C(=O)N2CCCCCC2)CC(CC(=O)NC(c2ccccc2)c2ccccc2)C(=O)N1Cc1ccccc1 (configuration not stated),–,–,–,–,–,–,·,·,
Cc1sc(-c2ccncc2)nc1OC(=O)c1ccc(F)cc1F,–,–,–,–,14,–,13,11,K7 EDANS ctr=–
CCOC(=O)CCc1c(C)c2ccc3c(c2oc1=O)CN(CCCO)CO3,–,–,–,·,52,–,71,75,
O=C(CCl)Nc1ccccc1C(=O)NCc1ccccc1,–,–,–,–,–,–,·,·,
CCc1cc(=O)oc2cc(OC(=O)CN3C(=O)NC4(CCCC4)C3=O)ccc12,–,–,–,·,97.0,–,59.8,67.7,
CC1CC(C)CN(C(=O)c2cc3ccccc3o2)C1 (configuration not stated),–,–,–,–,–,–,·,·,
Cc1ccc2c(C(=O)CN3CCC(C(N)=O)CC3)c(C)[nH]c2c1,·,·,–,–,·,·,·,·,
CCOc1c2ccc(C(=O)NCc3ccco3)cc2nn1CC,–,–,–,·,22,–,19,20,
CCOCC(=O)Nc1ccc(-c2cn3cccnc3n2)cc1,–,–,–,·,39.0,–,67.1,78.8,
CCCc1cc(=O)oc2c3c(cc(OCC(=O)N[C@@H](C)C(=O)O)c12)OC(C)(C)CC3,–,–,–,·,49.2,–,70.0,78.5,
O=C(c1cc2nc(-c3ccco3)cc(C(F)(F)F)n2n1)N1CCN(c2ccccc2)CC1,–,–,–,–,–,–,·,·,
COCCCNC(=O)COc1cc2c(c3oc(=O)c(C)c(C)c13)CCC(C)(C)O2,–,–,–,·,18.5,–,–,–,
SMILES,LEDGF integ inh,MBD2 inh,Rin1 Abl inh,Neddylation inh,proKLK7 act,UHRF1 binding,KLK7 act conf,EDANS interfere,others
CCOc1cc(/C=N/NC(=O)C(=O)NC)cc(Br)c1O,–,–,–,–,–,–,·,·,
Cc1ccc(C(C(=O)NC(C)(C)C)N(CC2CCCO2)C(=O)CCC(=O)Nc2ccccn2)cc1 (configuration not stated),–,–,–,–,–,–,·,·,
COc1ccc(-c2cc(=O)c3cccc(CC(=O)O)c3o2)cc1,–,–,·,·,79.5,–,82.5,81.5,
COc1ccc(C(=O)NCc2nnc(SCC(=O)Nc3nc4ccccc4s3)o2)cc1OC,–,–,–,–,–,–,·,·,
COc1ccccc1-c1coc2c(CN3CCCC(C)C3)c(O)ccc2c1=O (configuration not stated),–,–,–,·,40,–,65,62,
CCC(C)N1C(=O)CCC1C(=O)N1CCN(c2ccc(F)cc2)CC1 (configuration not stated),–,–,–,–,–,–,·,·,
COCCNC(=O)C1(C)Cc2c(-c3ccc(N(C)C)cc3)ccnc2O1 (configuration not stated),–,–,–,·,–,–,·,·,
O=Cc1c(SCCO)nc2ccccn2c1=O,–,–,–,–,31,–,23,24,
CCCCn1c(N)c(N(CCOC)C(=O)c2cccc(S(=O)(=O)N(CC)c3ccccc3)c2)c(=O)[nH]c1=O,–,–,–,–,–,–,·,·,
O=C(Nc1cccc(-c2nc3ccccc3[nH]2)c1)c1cccc(NC(=O)c2ccco2)c1,–,–,–,·,34,–,–,–,
COC(=O)C1=CN(C2CC2)C=C(C(=O)OC)C1c1ccccc1OC,–,–,–,·,37,–,78,78,
CCc1cc2c(=O)c(-c3nc4ccccc4n3C)c(C)oc2c(CN(CC)CC)c1O,–,–,–,·,16,–,–,11,
COc1ccccc1-c1c(C)oc2cc(OC(=O)c3ccco3)ccc2c1=O,–,–,–,·,268,–,376,359,
CN(C)CCCN(C(=O)c1ccc([N+](=O)[O-])o1)c1nc2cc3c(cc2s1)OCO3,–,–,–,–,–,–,·,·,
COC(=O)C1CN(C2CCCC2)CCS(=O)(=O)N1Cc1ccc(C)cc1 (configuration not stated),–,–,·,·,–,–,·,·,
CCOC(=O)N1CCC2(CC1)NC(=O)c1ccccc1N2,–,–,–,·,21,–,30,24,K7 EDANS ctr=–
CN1CCn2c1nc(N1CCOCC1)nc2=O,–,–,–,–,–,–,·,·,
CCN(CC)CC(O)COc1ccc2c(c1)OCO2 (configuration not stated),–,–,–,–,–,–,·,·,
Cc1c(C=O)c2ccccn2c1C(=O)c1cccs1,–,–,–,–,–,–,·,·,
CCOC(=O)Nc1ccc2c(CN3C(=O)NC4(CCCC4)C3=O)cc(=O)oc2c1,–,–,–,·,–,–,·,·,
Cc1cc2nc(-c3ccc[nH]c3=O)n(Cc3ccc(F)cc3)c2cc1C,–,–,–,·,22,–,–,–,
CCCCCCCN1CCN=C1N(C)C,–,–,–,–,–,–,·,·,
N#CC(Sc1ccccn1)c1ccc(Cl)cc1 (configuration not stated),–,–,–,–,16,–,–,12,
CCOC(=O)Cc1csc(NC(=O)c2c(-c3ccccc3)noc2C)n1,–,–,–,–,–,–,·,·,
Cc1ccc(NC(=O)CN(C)C(=O)C(c2ccccc2)c2ccccc2)cc1,–,–,–,–,–,–,·,·,

# From PubChem
